TMEM16A inh: blocks the mouse calcium-activated chloride channel TMEM16A | Q8BHY3 | HEK293 TMEM16A/YFP iodide influx fluorescence, ionomycin | normalized B-score (activity score, 25-100; higher = stronger inhibition) at 10 µM | 310,000 tested, 1.2% active | AID 588511;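 active means ratio plate-corrected score three or more library SD toward inhibition, starting fluorescence score within five deviations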;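 further: score derived from kinetic fluorescence span divided by baseline fluorescence per well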
GPR7 antagonist: blocks human GPR7 receptor signaling. P48145. GPR7-expressing cells, fluorescence antagonist assay. inhibition, % at 4.4 µM. 290,000 tested, 1.1% active. AID 1861; in the data active means inhibition above about 16%, passing the limit was not always enough;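 further: cells stimulated with the agonist NPW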
Target sequence (P48145 whole entry, looked up): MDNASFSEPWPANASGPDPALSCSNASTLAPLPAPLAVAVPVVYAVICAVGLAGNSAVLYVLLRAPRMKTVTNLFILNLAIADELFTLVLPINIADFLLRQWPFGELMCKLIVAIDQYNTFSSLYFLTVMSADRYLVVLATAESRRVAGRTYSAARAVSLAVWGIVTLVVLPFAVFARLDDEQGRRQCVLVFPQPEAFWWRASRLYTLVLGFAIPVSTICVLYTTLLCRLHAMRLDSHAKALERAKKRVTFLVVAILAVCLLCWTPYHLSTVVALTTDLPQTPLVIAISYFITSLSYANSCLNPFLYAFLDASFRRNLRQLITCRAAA
Kir21 block: Kir2.1 (mouse) channel inhibition; P35561; HEK293-Kir2.1, FluxOR thallium flux fluorescence; stronger effect = lower value; B-score at 10 µM; 310,000 tested, 0.85% active; AID 1672;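 active means fluorescence ratio B-score at or below minus 3 SD of library scores, with starting-brightness B-score within 2 SD, cut at about -4.2 in these data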;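 further: channel flux triggered by added potassium and thallium sulfate stimulus; B-score of peak minus minimum fluorescence over baseline after thallium stimulus; more negative B-score means stronger Kir2.1 block with less thallium influx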
CHT inh: inhibits the human high affinity choline transporter; B-score at 10 µM; CHT-expressing cells, membrane potential dye, choline response; stronger effect = lower value; Q9GZV3; 310,000 tested, 0.86% active;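 active means B-score over 3 SD under the library average, and starting fluorescence ratio not unusually high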;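 further: choline stimulus applied at its EC90 after an EC20 pre-addition; B-score computed on integrated fluorescence ratio after choline addition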
CHT PAM: human CHT allosteric activation; 310,000 tested, 0.49% active; Q9GZV3; B-score at 10 µM; CHT-expressing cells, membrane potential dye, choline EC20; stronger effect = higher value; LV-AA mutant CHT in HEK293 cells;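 active means initial fluorescence not abnormally high and integrated response B-score, plate-corrected, over 3 SD above library mean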
TMEM16A act: activators or potentiators of mouse TMEM16A chloride channel; AID 623877; 340,000 tested, 0.3% active; B-score at 10 µM; HEK293 TMEM16A/YFP-H148Q/I152L, iodide quench fluorescence; stronger effect = lower value;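 active means fluorescence-ratio B-score plate-corrected deviation score at least 3 library SD below zero, with starting fluorescence score within 5 deviations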;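 further: channel opened by trigger with iodide after compound preincubation; score built on the fluorescence ratio of max minus min over baseline; more negative score means more quench and so TMEM16A activation or potentiation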
CHT inh conf: human CHT inhibition, confirmatory screen; shares compounds with CHT inh; CHT-expressing cells, choline membrane potential dye; LV-to-AA substituted CHT, HEK293 cells; CHT activity remaining % of control (stronger effect = lower value), % at 10 µM; 2,400 tested, 70% active; AID 493221;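 active means choline transporter activity left, mean of duplicates at 10 µM, below buffer-only control mean minus 3 SD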;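 further: depolarization triggered by choline at its EC90 following an EC20 pre-addition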
HEK293 MPD ctr: activity in parental HEK293 cells lacking CHT; shares compounds with CHT inh; membrane potential dye, choline response; active = decrease or increase beyond buffer ±3SD; membrane potential ratio readout (active if shifted either direction beyond buffer ±3SD; no single direction) at 10 µM; 2,400 tested, 4% active; AID 493222;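 further: parental cells lack the transporter so any hit is non-specific; ratio is peak minus trough fluorescence over baseline after EC90 choline challenge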
Numbers stand for hits; 0 = inactive; - = no result given. Hits are enriched below; roughly 3.7% of the tested compounds scored in any of these assays.

SMILES	TMEM16A inh	GPR7 antagonist	Kir21 block	CHT inh	CHT PAM	TMEM16A act	CHT inh conf	HEK293 MPD ctr
CCc1nn(CCCC(=O)N2CCc3ccccc3C2)c(=O)c2cc3occc3n12	0	0	0	-5.7	0	0	58%	-9
CCN1C(=O)[C@H]2[C@@H](c3ccc(-c4ccc(C(C)=O)cc4)cc3)N3CCC[C@@]3(C(=O)OC)[C@H]2C1=O	0	-	0	0	0	0	-	-
O=[N+]([O-])c1ccc(NNC(=S)Nc2ccc(F)cc2)cc1	100	0	0	-6.95	0	0	0	0
Cc1nc(SC2CC(=O)N(c3cc(Cl)cc(Cl)c3)C2=O)nc2c1CCCC2 (stereo not given)	0	0	0	-9.2	0	-	57%	0
CC1CN(c2ccc([N+](=O)[O-])c(NCCOc3ccccc3)c2)CC(C)N1 (stereo not given)	0	0	0	0	0	0	-	-
CC(=O)c1ccc(Nc2nc(NCCO)nc(OC(C(F)(F)F)C(F)(F)F)n2)cc1	0	0	0	-5.1	0	0	66%	0
Cc1cc(C)cc(OCC(O)CN2CCC(CN3C(=O)c4cccc5cccc(c45)C3=O)CC2)c1 (stereo not given)	0	-	0	-5.5	0	0	58%	0
O=C(CSc1nnc(-c2ccc(O)cc2)n1Cc1ccco1)N1CCc2ccccc2C1	0	0	0	-5.85	0	0	0	0
Cc1c(NC(=O)/C=C/c2cn(-c3ccccc3)nc2-c2ccccc2)c(=O)n(-c2ccccc2)n1C	0	0	0	-5.7	0	0	65%	0
CC1CCCC1/C(=N/O)c1ccccc1 (stereo not given)	0	0	0	0	0	0	-	-
O=S(=O)(c1ccc(N2CCCC2)nc1)N1CCCC1	0	0	0	-5.8	0	0	43%	0
O=C(c1ccncc1)N1CCN(S(=O)(=O)c2cccc(C(F)(F)F)c2)CC1	-	-	-	-	-	0	-	-
CN1C(=O)CSc2ccc(NC(=O)NCc3ccccc3)cc21	0	0	0	0	0	0	-	-
Cc1ccc(C(C)C)c(OCC(=O)NS(=O)(=O)c2ccc(Cl)cc2)c1	0	0	0	-6.4	0	0	14%	0
CCCCn1c(NC(C)CC)nc2c1c(=O)[nH]c(=O)n2C (stereo not given)	0	0	0	-5.47	0	0	37.4%	-8.9
CCC1CCCCN1CCCCOc1cccc(Cl)c1 (stereo not given)	0	0	0	0	0	0	-	-
Cc1sc[n+](CC(=O)c2ccc(Br)cc2)c1C	0	0	0	-13.4	0	0	24.2%	0
CCN1C(=O)[C@H]2[C@@H](c3ccc(OC)cc3)N3C(=O)CN(CCOC)C(=O)[C@@]3(Cc3ccccc3)[C@H]2C1=O	0	0	0	0	0	0	-	-
Cc1nn(C)c(C)c1CN(C)S(=O)(=O)c1ccc2ccccc2c1	0	0	-	-5.1	0	0	51%	0
Cc1csc(=O)n1CCC(=O)OCC(=O)c1c(N)n(CC(C)C)c(=O)n(C)c1=O	0	-	0	0	0	0	-	-
C=CCc1c(NCCO)nc(C)[nH]c1=O	0	0	0	0	0	0	-	-
O=c1c2ccccc2[nH]c(=S)n1CCN1CCCCC1	0	0	0	-12	0	0	40%	0
COC(=O)C1=C(N)Oc2cc(C)n(CCc3ccccc3)c(=O)c2C1c1cccnc1 (stereo not given)	0	0	0	-5.2	0	0	69%	0
N#CC1(NC(=O)CSc2nnc(-c3ccccc3F)o2)CCCCC1	0	-	0	0	0	0	-	-
O=C(NCCc1ccc(Cl)cc1)C1CCCO1 (stereo not given)	0	0	0	0	0	0	-	-
SMILES	TMEM16A inh	GPR7 antagonist	Kir21 block	CHT inh	CHT PAM	TMEM16A act	CHT inh conf	HEK293 MPD ctr
Cc1cc(CN(C)C(=O)c2cc(COc3ccc(F)cc3Cl)on2)n[nH]1	0	0	0	-6	0	0	55%	0
CCOC(=O)c1ccc(NS(=O)(=O)c2ccc3c(c2)NC(=O)CCS3)cc1	0	0	0	-5.1	0	0	64%	0
Cc1cc(C)nc(SCc2cc(=O)c(OC(=O)c3cc([N+](=O)[O-])ccc3Cl)co2)n1	0	0	0	-7.4	0	0	28%	0
CCc1ccc(-n2c(SCc3c(C)noc3C)nnc2-c2ccncc2)cc1	0	0	0	-5.1	0	0	0	0
CCN1CCN(Cc2ccc(NC(=O)c3cc(NC(=O)C(=O)c4c[nH]c5ccccc45)cc(OC)c3)cc2C(F)(F)F)CC1	0	-	0	0	0	0	-	-
CCCc1cc(=O)[nH]c(SCc2nc3ccccc3s2)n1	0	0	0	-5	0	0	66%	0
O=C1CCC[C@@H]2Cc3nc4cc5c(cc4cc3[C@@H]3CCN1[C@H]23)OCO5	-	-	-	-	-	0	-	-
CCOC(=O)c1nc2c(ccc3ccccc32)cc1C	0	0	0	0	0	0	-	-
O=C(NNc1ccccc1)/C(=C\c1cccnc1)NC(=O)c1ccccc1	0	0	0	0	0	0	-	-
CC[N+]1(C)CCC(O)(c2ccc(OC)cc2)C(C(=O)c2ccc(OC)cc2)C1 (stereo not given)	-	-	-	-	-	0	-	-
Cc1c(NC(=O)C(C)OC(=O)/C=C/c2ccc3c(c2)OCO3)c(=O)n(-c2ccccc2)n1C (stereo not given)	0	0	0	0	0	0	-	-
Nc1ccc(C(=O)OCC(=O)N2c3ccccc3Sc3ccccc32)cc1[N+](=O)[O-]	0	0	-	0	0	0	-	-
COc1ccc(CNC(=O)COC(=O)C2CCC(C(C)(C)C)CC2)cc1 (stereo not given)	0	0	0	0	0	0	-	-
C/C(=N\NC(=O)c1ccoc1C)c1cccc2ccccc12	0	0	0	-7.57	0	0	0	0
CC(Sc1nc(N)cc(N)n1)C(=O)Nc1ccc(N2CCOCC2)cc1 (stereo not given)	-	-	-	-	-	0	-	-
O=C(O)CCCC(=O)N1N=C(c2ccccc2)CC1c1cccs1 (stereo not given)	0	0	0	0	0	0	-	-
Cc1c(Br)c([N+](=O)[O-])nn1C(C)C(=O)N1CCc2ccccc2C1 (stereo not given)	0	0	0	0	0	0	-	-
C=CC[C@@H](CC(=O)OC(C)(C)C)C(=O)OC[C@H]1CCCN1C(=O)[C@@H](CC=C)CC(=O)N(CCO)Cc1ccccc1	-	-	-	-	-	0	-	-
CC(NC(=O)CCCn1cc([N+](=O)[O-])cn1)c1ccccc1 (stereo not given)	0	0	0	0	0	0	-	-
COc1ccc(C(=O)NC(C)CCn2cccn2)cc1OC1CCN(C(C)C)CC1 (stereo not given)	0	0	0	-9.8	0	0	13%	0
CCCc1ccc(OCc2ccc(C(=O)NCc3cccnc3)o2)c(OC)c1	0	0	0	-5.7	0	0	68%	0
CCc1nn(C(C)C(=O)NCCc2ccccc2)c(=O)c2cc3occc3n12 (stereo not given)	0	0	0	-5.7	0	0	0	0
N#Cc1c(NC(=S)NC(=O)c2ccccc2)sc2c1CCCC2	0	0	0	0	0	0	-	-
COc1ccc(CNC(=O)COC(=O)CC2CCCC2)cc1	0	0	0	-5.4	0	0	0	0

High-throughput results from PubChem.
